# Screening data deposited in PubChem BioAssay by several laboratories.
# An excerpt weighted towards active compounds, which were near 3.6% of everything screened.
# HCT116 bCat-KO: beta-catenin-lacking colon tumor cell growth suppression; viability, % at 10 µM; AID 818; actives 1.5% (n = 140,000); HCT116 beta-catenin knockout viability, CellTiter-Glo, 60 h; active compounds read low;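 active = viability at or under a set limit, the compound median less 4 SD, cut at about 6% in these data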
# HCT116 PTEN-null: PTEN-deleted cell growth suppression. AID 827. actives 1.2% (n = 140,000). HCT116 PTEN-null viability, CellTiter-Glo, 60 h; active compounds read low. viability, % at 10 µM;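 active = viability at or below a set limit, 4 SD under the median of all tested compounds, cut at about 3.7% in these data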;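 also: PTEN knockout HCT116 line with beta catenin targeted HCT116 as companion control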
# DAT uptake mod: modulates human dopamine transporter uptake under cocaine; Q01959; LLC-PK1 hDAT cells, [14C]-dopamine uptake with cocaine IC80; actives deviate in either direction; B-score at 10 µM; actives 1.3% (n = 110,000); AID 449768;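 active = Z score or B-score, a plate-position-corrected score, falls beyond the plate's 99.7% confidence bounds, in either direction; inactive = both scores lie inside the 99.7% bounds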
# Target sequence (Q01959 whole entry, looked up): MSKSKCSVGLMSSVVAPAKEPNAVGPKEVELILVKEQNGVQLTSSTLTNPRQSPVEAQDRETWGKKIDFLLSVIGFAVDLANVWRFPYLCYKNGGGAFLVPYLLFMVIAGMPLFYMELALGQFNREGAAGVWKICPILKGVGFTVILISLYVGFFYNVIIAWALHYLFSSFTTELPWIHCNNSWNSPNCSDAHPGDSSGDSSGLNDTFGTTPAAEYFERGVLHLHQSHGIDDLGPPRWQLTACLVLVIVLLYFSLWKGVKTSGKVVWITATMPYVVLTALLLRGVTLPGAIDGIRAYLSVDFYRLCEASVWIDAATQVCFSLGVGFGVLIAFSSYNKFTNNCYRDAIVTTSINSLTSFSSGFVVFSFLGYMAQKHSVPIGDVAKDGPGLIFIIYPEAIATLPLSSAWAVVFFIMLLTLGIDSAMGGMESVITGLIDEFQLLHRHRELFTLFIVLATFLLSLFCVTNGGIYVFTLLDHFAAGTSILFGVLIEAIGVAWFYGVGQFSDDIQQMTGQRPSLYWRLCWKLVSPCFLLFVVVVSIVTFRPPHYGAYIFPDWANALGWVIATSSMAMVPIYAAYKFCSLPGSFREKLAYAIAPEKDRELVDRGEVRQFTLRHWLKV
# WT yeast gro inh: growth inhibition of WT yeast, mitochondrial fusion screen | actives 2.1% (n = 190,000) | inhibition, % at 10 µM | mitochondrial fusion phenotypic screen, WT strain | AID 1362; in the data active = inhibition above about 58%; tested in S. cerevisiae
# Numbers stand for hits; - = inactive; . = no result shown.
SMILES,HCT116 bCat-KO,HCT116 PTEN-null,DAT uptake mod,WT yeast gro inh
CCc1ccc2[nH]c(=O)c(CN(CCCN3CCOCC3)C(=O)Nc3ccc(Cl)cc3)cc2c1,-,-,-,-
CCOC(=O)c1c(C)[nH]c(C)c1C(=O)CSc1nnc(-c2ccncc2)n1C,-,-,.,65
Cc1ccccc1C(=O)NNC(=O)C(=O)N1CCCCC1,-,-,.,-
CCOC(=O)C1(S(=O)(=O)c2ccc(Cl)cc2)CCN(Cc2ccc(Cl)cc2)CC1,-,-,-,71.5
CCOc1cc(-c2nc(C)c(C(C)=O)n2O)ccc1OCC(=O)Nc1cccc(C)c1,.,.,.,62.1
O=C(Nc1ncc(Cc2ccccc2Cl)s1)C1=NCCN1,-,-,.,73
NC(=S)n1[nH]c(-c2ccc([N+](=O)[O-])cc2)c(N=Nc2ccc(Cl)cc2)c1=O,.,.,.,78
COC(=O)CCC(=O)COc1ccccc1C#N,-,-,-,-
CC1C/C(=C/c2cccn2C)C(=O)/C(=C/c2cccn2C)C1 (centres undefined),3.8,-,-,-
COc1ccc2nc(NC(=O)C3CCN(S(=O)(=O)c4cccs4)CC3)sc2c1,-,-,2.8,-
COc1cccc(/C=N/Nc2nccnc2Cl)c1O,.,.,.,-
CCCCCCOc1ccc(NC(=O)CC2C(=O)N(CC)C(=S)N2Cc2ccco2)cc1 (centres undefined),-,-,.,62
COc1ccccc1/C=C/C(=O)NC(=S)NCC1CCCO1 (centres undefined),.,.,.,-
CC(C1CC2CCC1C2)n1c(-c2ccco2)n[nH]c1=S (centres undefined),.,.,.,72
O=C(CNC(=S)N(Cc1ccccc1F)C1CCCCC1)NCC1CCCO1 (centres undefined),.,.,.,-
CN(CC(=O)c1c(N)n(C)c(=O)n(C)c1=O)c1ccccc1,.,.,.,-
COc1ccc(C(=O)Nc2cnc3sc(C)nn3c2=O)cc1,.,.,.,-
CN(c1ccccc1)C1CCCCC1NS(=O)(=O)c1ccc(Cl)cc1 (centres undefined),-,-,.,65.3
COC(=O)c1cc(=O)n(CCc2ccccc2)c(=Nc2ccc(F)cc2)s1,-,-,-,-
CCCn1c(N2CCC(Cc3ccccc3)CC2)nc2c1c(=O)[nH]c(=O)n2C,-,-,-,68
Cc1ccc(NC(=O)CSc2nc3ccccc3c(=O)n2CCCN2CCCCC2)cc1C,1.9,2.1,-,-
Cc1ccccc1N=Cc1cccc(O)c1O,-,-,.,-
CC(=O)Cc1nsc(NC(=O)c2ccc(-c3ccc(Cl)cc3Cl)o2)n1,-,-,-,-
O=C(Oc1ccc2ccccc2c1Cl)N1CCCC1,-,-,-,-
O=C1c2ccccc2C(O)N1c1ccc(Cl)cc1 (centres undefined),-,-,-,-
SMILES,HCT116 bCat-KO,HCT116 PTEN-null,DAT uptake mod,WT yeast gro inh
O=C(NCc1ccco1)c1cccnc1-c1nc2ccccc2s1,-,-,.,64
CC[n+]1c(/C=C2/C=C(C)CC(C)C2)sc2ccccc21 (centres undefined),.,.,.,-
COCCCn1c(SCC(=O)Nc2ccc(C(=O)OC)cc2)nc2ccccc2c1=O,-,-,-,-
S=c1[nH]nc(-c2ccco2)n1/N=C/c1ccc(Cl)c(Cl)c1,-,-,.,76
O=C(NCc1ccc(F)cc1)C(=O)NCC1OCCN1C(=O)c1ccc(Cl)cc1 (centres undefined),-,-,2.4,-
COc1cc(NC(=S)Nc2ccccn2)cc(OC)c1,-,-,.,-
O=C(NC1=NCCS1)c1cccc2ccccc12,.,.,.,81.3
Cc1cc(C)c(C(=O)/C=C/c2cccc3ccccc23)c(=O)[nH]1,1.5,2.3,.,-
Cc1cc(C)nc(NC2=NCC(=O)N2c2ccc3c(c2)OCCO3)n1,-,-,-,95
O=S1(=O)C=C(Sc2nnc(-c3ccccc3)o2)c2ccccc21,1.2,0.9,.,-
O=C(Nc1ccccc1)C1=C[C@@H](C2CCCCC2)C[C@@H](OCCCCO)O1,.,.,-,-
C(#Cc1ccccc1)C[N+]1(CC#Cc2cccc3ccccc23)CCCC1,-,-,.,-
CCN1C2OC3OC4C(OC3OC2N(CC)S1(=O)=O)N(CC)S(=O)(=O)N4CC (centres undefined),.,.,.,-
O=C1NC(=O)C(CC(=O)N(Cc2cccs2)C2(C(=O)NC3CCCCC3)CCCCC2)N1 (centres undefined),-,-,.,-
O=C(CN(C(=O)c1ccccc1Cl)N1C(=O)CCCC1=O)c1ccc(Cl)cc1,.,.,.,-
CC1CCCN(Cc2nc3c(c(=O)n(C)c(=O)n3C)n2CC(N)=O)C1 (centres undefined),-,-,-,98
COc1ccc(NC(=O)Cc2c(F)cccc2Cl)c(OC)c1,-,-,.,-
C=CCn1cc(/C=N/Nc2nc3ccccc3[nH]2)c2ccccc21,-,-,.,-
COc1cc2c(cc1OC)C(NC(=O)C(F)(F)F)CNC2=O (centres undefined),.,.,.,-
Cc1ccc(SCc2cc(=O)[nH]c(SCC(=O)Nc3cc(Cl)ccc3Cl)n2)cc1,.,.,.,-
Cc1cc(C(=O)COC(=O)C2=NNC(=O)CC2)c(C)n1CCc1ccccc1,.,.,.,-
CC(=O)N1CCN(c2c(F)c(F)c(C(F)(F)F)c(F)c2F)CC1,.,.,.,-
COc1ccc(C(=O)C2CCCN(Cc3ccc(C#CCCO)cc3)C2)cc1F (centres undefined),.,.,.,-
O=C(CCC(=O)NC1CCCCCC1)Nc1nnc(C(F)(F)F)s1,-,-,-,-
COC(=O)c1sccc1NC(=S)N1CCN(c2cc(C)ccc2C)CC1,-,-,.,76.6
SMILES,HCT116 bCat-KO,HCT116 PTEN-null,DAT uptake mod,WT yeast gro inh
C=C(C)C1Cc2c(C)nn(-c3ccccc3)c2C1 (centres undefined),-,-,-,-
O=C(c1ccc(C#Cc2ccccc2)o1)N1CCN(c2ccccn2)CC1,-,-,-,69
COC(=O)c1c(NC(=O)c2nc3ccccc3s2)sc2c1CC(C)(C)NC2(C)C,.,.,.,83
Cc1cccc(N(CC(=O)NC(C)(C)C)C(=O)CS(=O)CC(=O)Nc2ccc3c(c2)OCO3)c1 (centres undefined),.,.,.,-
CCn1c(C(=O)OC)cc2c1ccn2-c1ccc(F)cc1,-,-,-,77
O=S(=O)(c1cccc(NC(=S)Nc2ccc(Br)cc2Cl)c1)N1CCOCC1,-,-,-,-
Cc1ccc(C(=O)/C=C/c2ccccc2)o1,5.9,-,-,-
O=C(Oc1ccc2ccccc2c1Cl)N1CCCCCC1,-,-,.,81
CCOC(=O)c1sc(NC(=O)CSc2nc(C)cc(C)n2)c(C#N)c1C,-,-,-,-
O=C(/C=C\c1ccccc1OC(=O)c1ccccc1F)c1cc2ccccc2o1,3.3,2.0,.,-
CCOc1ccc(OCc2cccc(C(=O)Nc3ccc(CN4CCCCC4)cc3)c2)cc1,1.5,1.9,.,-
O=C(N/N=C/c1ccc([N+](=O)[O-])s1)c1cccnc1,3.3,2.8,.,-
Clc1ccccc1-c1ccc(CN2CCN(c3ccccc3)CC2)o1,-,-,.,66
